# Experimental data: PubChem BioAssay AID1645886 (National Center for Advancing Translational Sciences (NCATS), 2021)
# In all, about 16,000 compounds went through this assay and about 260 (1.6%) were called active. Another 14% or so got no clear call; they are omitted. Calls come from the whole dose curve; as a rule, active = well fitted inhibition curve with a large enough effect; inconclusive = small, poorly fitted or top-dose-only effect; inactive = no such curve, though single readings can be large or run the other way. The sample as a whole holds a higher share of actives than the screen did. More than one record can exist for a structure, and the calls need not agree.
# Molecular target: Rap guanine nucleotide exchange factor 4 (Homo sapiens) (UniProt Q8WZA2)
# Assay: Validation qHTS for antagonist of cAMP-regulated guanine nucleotide exchange factor 4 (EPAC2); note: nearly all actives have a fitted effect of over 40% in size
# Settings: EPAC2 Rap1B BODIPY-GDP exchange, fluorescence; series mostly up to 112 µM; activity, negative = inhibition: at the top concentration
# Excerpt: Principle Investigator: Xiaodong Cheng Ph.D. The University of Texas Medical Branch, […], TX MLPCN Grant: NS066510 In multi-cellular eukaryotic organisms, the effects of cAMP are transduced by two ubiquitously-expressed intracellular cAMP receptors, the classic protein kinase A/cAMP-dependent protein kinase (PKA/cAPK) and the more recently discovered exchange protein directly activated by cAMP/cAMP-regulated guanine nucleotide exchange factor (EPAC/cAMP-GEF). Both PKA and EPAC are ubiquitously expressed in all tissues, and an increase in intracellular cAMP levels will lead to the activation of both PKA and EPAC. Therefore, careful dissections of the individual role and relative contribution of EPAC and PKA within the overall cAMP signaling in various model systems are critical for further elucidating the mechanism of cAMP signaling. To date no EPAC-specific antagonists and agonist, as well as isoform-specific agonists have been reported, and developing EPAC-specific pharmacological probes to determine the physiological functions that EPAC play in the overall cAMP-mediated signaling remains a major challenge within the research field. Furthermore, identified regulators of EPAC may lead to new mechanism-based therapeutic strategies specifically targeting the EPAC / cAMP-signaling components as EPAC has been implicated to play important roles in major human pathological conditions such as diabetes, heart disease, and cancer. This qHTS will be used to screen the Molecular Libraries Small Molecule Repository (MLSMR) as a concentration-titration series using the NCGC unique quantitative screening (qHTS) platform to find activators for EPAC1. In addition, this assay will also be used as a counterscreen for the EPAC2 qHTS. This fluorescent based assay is developed and validated for EPAC1 that measures exchange using EPAC effector Rap1 complex with BODIPY-GDP, a GDP analog with a tethered fluorophores. Activators are identified by monitoring the change in fluorescence signal as the exchanged free BODIPY-GDP has a reduced fluorescence compared to Rap1-bound BODIPY-GDP. Increase in signal (activation) is the desired outcome for the EPAC1 agonist while no activity in this assay is desired for the EPAC2 agonist counterscreen. Reference: [1] de Rooij, J., Zwartkruis, F. J., Verheijen, M. H., Cool, R. H., Nijman, S. M., Wittinghofer, A., and Bos, J.L. (1998) Nature 396, 474-477.
# Briefly, three uL of reagents (100 nM EPAC2, 250 nM RAP1B-BODIPY-GDP, 50 uM GDP) were dispensed into a 1536-well Greiner black solid-bottom medium binding assay plate. Controls and test compounds (23 nL) were transferred to the plate via a Kalypsys pin tool equipped with a 1536-pin array. The plates were centrifuged at 1,000 rpm for 15 seconds followed by 5 minute incubation at room temperature. The assay plates were read at 5 minute intervals for 30 minutes in the ViewLux plate reader using 480nm excitation and 540nm emission filters. The results were normalized to the agonist positive control of 6.5 mM cAMP.
# Potency is the fitted concentration of half-maximal effect.
# Chain of Rap guanine nucleotide exchange factor 4 (Homo sapiens) (Q8WZA2 whole entry, looked up): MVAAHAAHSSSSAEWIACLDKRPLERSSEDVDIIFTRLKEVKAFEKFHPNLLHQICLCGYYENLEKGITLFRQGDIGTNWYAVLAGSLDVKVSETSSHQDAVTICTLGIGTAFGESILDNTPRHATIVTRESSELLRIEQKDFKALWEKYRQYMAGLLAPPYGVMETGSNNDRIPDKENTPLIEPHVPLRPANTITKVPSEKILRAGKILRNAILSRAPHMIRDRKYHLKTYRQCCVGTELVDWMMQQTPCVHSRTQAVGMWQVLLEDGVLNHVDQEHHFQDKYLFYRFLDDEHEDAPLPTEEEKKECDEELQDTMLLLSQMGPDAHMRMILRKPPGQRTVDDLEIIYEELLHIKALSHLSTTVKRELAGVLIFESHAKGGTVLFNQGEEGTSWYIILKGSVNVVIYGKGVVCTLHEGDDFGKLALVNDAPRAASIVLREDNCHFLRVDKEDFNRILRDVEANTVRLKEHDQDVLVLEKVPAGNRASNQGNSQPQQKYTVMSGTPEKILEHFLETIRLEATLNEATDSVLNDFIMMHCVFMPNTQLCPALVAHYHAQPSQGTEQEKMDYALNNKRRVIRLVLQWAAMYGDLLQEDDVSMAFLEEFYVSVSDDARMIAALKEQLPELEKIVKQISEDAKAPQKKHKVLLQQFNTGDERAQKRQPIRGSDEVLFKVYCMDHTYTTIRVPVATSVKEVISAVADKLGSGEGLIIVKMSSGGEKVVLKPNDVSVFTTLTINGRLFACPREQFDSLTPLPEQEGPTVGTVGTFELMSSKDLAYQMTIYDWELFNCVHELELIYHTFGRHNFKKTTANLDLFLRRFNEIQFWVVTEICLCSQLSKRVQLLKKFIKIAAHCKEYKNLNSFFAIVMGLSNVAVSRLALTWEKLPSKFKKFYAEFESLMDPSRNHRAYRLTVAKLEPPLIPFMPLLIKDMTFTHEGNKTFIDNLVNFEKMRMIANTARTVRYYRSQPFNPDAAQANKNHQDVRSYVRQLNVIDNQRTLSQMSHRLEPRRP
Structure (SMILES),"activity, negative = inhibition",Potency
NNc1nnc(NN)c2ccccc12,18.8% (inactive),
COc1ccccc1-c1ccc(C(=O)N(C)C(C)c2ccon2)c(N2CCN(c3ccccc3F)CC2)n1 (centres undefined),-16.9% (inactive),
CC1O[C@@H](Oc2c(-c3ccc(O)c(O)c3)oc3cc(O)cc(O)c3c2=O)C(O)C(O)C1O (some centres undefined),-13% (inactive),
Cc1nnc(C(=O)NC(C)(C)c2nc(C(=O)NCc3ccc(F)cc3)c(O)c(=O)n2C)o1,13.2% (inactive),
c1cncc(-c2nc(N3CCNCC3)c3ccccc3n2)c1,-21.5% (inactive),
O=c1c(O)c(Br)ccc2c(Br)c(O)c(O)c(O)c12,6.67% (inactive),
COc1ccccc1C(=O)N[C@@H]1c2ccccc2C2(CCN(C(=O)c3csnn3)CC2)[C@H]1OC,-9.95% (inactive),
COc1ccc(CN2CCC3(CCC(CNC(=O)c4ccco4)O3)CC2)cc1OC (centres undefined),-2.31% (inactive),
CC(=O)/C(C)=N\O,-20.3% (inactive),
Cc1cnc(CNc2cc(-c3c(C)noc3C)ncn2)cn1,-8.53% (inactive),
CS(=O)(=O)N1CCC2(CC1)CN(c1ccncc1)C2,-32.4% (inactive),
Cc1nc2cnc(N3CCNCC3)nc2n(CCc2ccccc2)c1=O,-20.3% (inactive),
COc1ccc2[nH]cc(CCNc3ncnc4ccc(-c5ccc(C(=O)N(C)C)cc5)cc34)c2c1,-29.6% (inactive),
Cc1nc2cnc(N3CCNCC3)nc2n(Cc2ccc(F)cc2)c1=O,-4.79% (inactive),
COC1(C2=NCCN2)COc2ccccc2O1 (centres undefined),-22% (inactive),
COc1cccc(CN2CCC3(CC2)c2ccccc2[C@@H](NC(=O)c2ccccc2OC)[C@@H]3O)c1,-1.55% (inactive),
FC(F)(F)c1cccc(-c2cn[nH]c2C2CCCN(Cc3cccn3-c3ccccn3)C2)c1 (centres undefined),-16.2% (inactive),
CCS(=O)(=O)N(C)[C@@H]1c2cc(C#N)ccc2OC(C)(C)[C@H]1O,-18.9% (inactive),
O=C(C(=O)N1CCOc2ccc(CN3CCN(Cc4ccccn4)CC3)cc2C1)c1ccccc1,-2.87% (inactive),
COC(=O)c1c(OCc2ccc(F)cc2)cc(=O)n2c1CCN(Cc1ccc3cccnc3c1)CC2,-20.7% (inactive),
O=C1CCNCCN1[C@H](CO)Cc1ccccc1,-7.85% (inactive),
N#C/C(=C\c1ccc(O)c(O)c1)C(=O)NCc1ccccc1,-21.8% (inactive),
CN1CCC(=O)N([C@H](CO)Cc2ccccc2)CC1,1.88% (inactive),
COc1ccc(CN2[C@@H](CC(=O)O)c3cc(F)ccc3S2(=O)=O)cc1,-3.22% (inactive),
Cc1oc(-c2cccc(NC(=O)c3ccccc3)c2)nc1CNC(=O)c1cnc2ccccn2c1=O,-3.94% (inactive),
COc1ccc(-n2c(=O)c(-c3cn(C)c4ccccc34)nc3cnc(OC)nc32)cc1,-21.3% (inactive),
N#Cc1ccccc1-c1ccc2ncnc(NCc3cccnc3)c2c1,-5.3% (inactive),

Structure (SMILES),"activity, negative = inhibition",Potency
Cc1ccc(-c2ncc(Cl)cc2-c2ccc(S(C)(=O)=O)cc2)cn1,-7.74% (inactive),
CC(C)N1C[C@@H](NCc2ccccc2O)C[C@H]1C(=O)N1CCN(c2cccc(C(F)(F)F)c2)CC1,13% (inactive),
COC(=O)N1CCC2(CCCN(Cc3ccccc3OC)C2)CC1,-12.2% (inactive),
CC(C)c1cnc(NC(=O)Cc2ccccc2)s1,-17.2% (inactive),
Cc1ccc(-c2nn(CC(C)(C)C)c3ncnc(N)c23)cc1,-16.1% (inactive),
COc1ccc2c(c1)CCc1cnc(-n3ncc(C(=O)NCCN4CCOCC4)c3C)nc1-2,-24.8% (inactive),
CN[C@@H]1[C@H](O[C@H]2[C@H](O[C@H]3[C@H](O)[C@@H](O)[C@H](N=C(N)N)[C@@H](O)[C@@H]3N=C(N)N)O[C@@H](C)[C@]2(O)CO)O[C@@H](CO)[C@H](O)[C@H]1O,-7.91% (inactive),
Cc1c(S(=O)(=O)O)oc2c1C(=O)C(=O)c1c-2ccc2c1CCCC2(C)C,,44.7 µM (active)
O=C(c1cccc(F)c1)N1CCC2(CCCN(Cc3ccncc3)C2)CC1,-16.9% (inactive),
c1ccc(CN2CCN(Cc3ccc4c(c3)CN(Cc3c[nH]c5ccccc35)CCO4)CC2)nc1,1.14% (inactive),
CC(=O)O[C@H]1CC[C@@]2(C)C(=CC[C@@H]3[C@@H]2CC[C@]2(C)C(c4cccnc4)=CC[C@@H]32)C1,,inactive
CN(C)c1ncc2nc(-c3ccc(F)cc3)c(=O)n(Cc3ccc(F)cc3)c2n1,-4.5% (inactive),
NCCC(=O)c1ccccc1N,-11% (inactive),
O=C(Oc1cc(OC(=O)c2ccccc2)c2c(c1)OC(c1ccc(OC(=O)c3ccccc3)c(OC(=O)c3ccccc3)c1)[C@@H](OC(=O)c1ccccc1)C2)c1ccccc1 (some centres undefined),-3.26% (inactive),
O=C(c1cn(CC2CCCN(Cc3cc4ccccc4s3)C2)nn1)N1CCCC1 (centres undefined),-18.8% (inactive),
CC1C(O)CC2C(C(=O)O)=CO[C@@H](O[C@H]3OC(CO)C(O)C(O)C3O)C21 (some centres undefined),-1.93% (inactive),
O=C(/C=C/c1cccc(F)c1)NC1CC1,28.6% (inactive),
COc1cc(=O)n2c(c1C(=O)NCc1ccco1)CCN(Cc1ccccc1)CC2,-24.9% (inactive),
CC(=O)O[C@]1(C(C)=O)CC[C@H]2[C@@H]3CCC4=CC(=O)CC[C@]4(C)[C@@]3(F)[C@@H](O)C[C@@]21C,-8.39% (inactive),
Cn1c(=O)c(-c2ccccc2)nc2cnc(N3CCNCC3)nc21,-20.6% (inactive),
COCc1c(C(=O)NC2CCCCC2)cnn1-c1nccc(-c2ccccc2OC)n1,-15.1% (inactive),
CC1(C)OC2CC3C4CCC5=CC(=O)CCC5(C)C4(F)C(O)CC3(C)[C@]2(C(=O)CCl)O1 (some centres undefined),-11.2% (inactive),
CC(=O)O[C@]1(C(C)=O)CC[C@H]2[C@@H]3C=C(C)C4=CC(=O)CC[C@]4(C)[C@H]3CC[C@@]21C,-0.525% [at 56.6 µM] (inactive),
Oc1cc2c(cc1O)CN(C(=S)NCCc1ccc(Cl)cc1)CCC2,,56.2 µM (active) and inactive
NC1CCN(O)C1=O (centres undefined),9.16% (inactive),
COc1ccccc1CNc1ncnc2ccc(-c3ccc4c(c3)OCO4)cc12,-17.6% (inactive),
CC(C)NC(=O)N1CCC2(CC1)CCN(C(=O)c1cccn1C)CC2,-21.4% (inactive),
